# According to PubChem BioAssay (NCATS):
# Results filed as inconclusive are left out. Calls of active or inactive are those of the source. Unless noted, the call rests on the fitted dose curve; in most records, active means well fitted curve in the direction sought with a large enough effect; inconclusive means small, poorly fitted or top-dose-only effect, or another doubt; inactive means no such curve, though single readings can be large; an effect the other way counts as inactive or inconclusive.
# Tests used:
# [1] = target: Hexokinase-4 (Homo sapiens) + Glucokinase regulatory protein (Homo sapiens) (UniProt P35557+Q14397); experiment: qHTS assay for inhibitors of recombinant human GCK-GKRP interaction: HTRF assay (AID 743207);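 further: 0% = DMSO with GCK present and -100% = DMSO wells lacking GCK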
# Sequence of Hexokinase-4 (Homo sapiens) + Glucokinase regulatory protein (Homo sapiens) (P35557 whole entry, looked up): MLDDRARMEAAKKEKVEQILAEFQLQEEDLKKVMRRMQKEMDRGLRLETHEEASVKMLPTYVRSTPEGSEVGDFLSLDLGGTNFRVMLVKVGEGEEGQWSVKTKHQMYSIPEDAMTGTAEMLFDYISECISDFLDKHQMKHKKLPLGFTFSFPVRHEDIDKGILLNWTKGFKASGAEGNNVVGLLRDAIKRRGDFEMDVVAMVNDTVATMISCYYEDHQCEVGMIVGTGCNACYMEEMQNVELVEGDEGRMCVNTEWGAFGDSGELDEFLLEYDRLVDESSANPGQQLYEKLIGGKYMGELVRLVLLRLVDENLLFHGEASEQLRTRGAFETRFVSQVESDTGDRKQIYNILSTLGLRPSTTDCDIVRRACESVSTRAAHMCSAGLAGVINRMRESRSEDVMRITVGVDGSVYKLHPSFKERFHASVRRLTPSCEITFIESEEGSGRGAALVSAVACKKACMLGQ
# Sequence of Hexokinase-4 (Homo sapiens) + Glucokinase regulatory protein (Homo sapiens) (Q14397 whole entry, looked up): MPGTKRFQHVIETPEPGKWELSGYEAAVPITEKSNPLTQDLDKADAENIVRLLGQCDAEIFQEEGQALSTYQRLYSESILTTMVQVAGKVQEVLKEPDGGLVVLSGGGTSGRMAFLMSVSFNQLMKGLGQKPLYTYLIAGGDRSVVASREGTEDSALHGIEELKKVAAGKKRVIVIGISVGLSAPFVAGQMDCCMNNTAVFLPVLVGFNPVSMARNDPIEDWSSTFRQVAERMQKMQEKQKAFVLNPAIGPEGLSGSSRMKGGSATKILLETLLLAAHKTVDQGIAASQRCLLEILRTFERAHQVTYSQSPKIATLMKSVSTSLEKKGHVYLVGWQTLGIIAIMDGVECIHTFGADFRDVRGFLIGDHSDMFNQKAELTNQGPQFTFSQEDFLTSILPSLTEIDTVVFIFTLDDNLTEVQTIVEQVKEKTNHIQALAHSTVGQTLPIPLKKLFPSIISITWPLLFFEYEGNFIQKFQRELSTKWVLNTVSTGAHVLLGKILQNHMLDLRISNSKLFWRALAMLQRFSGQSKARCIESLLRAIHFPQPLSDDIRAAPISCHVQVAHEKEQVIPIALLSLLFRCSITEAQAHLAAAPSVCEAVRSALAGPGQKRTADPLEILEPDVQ
# Outline: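 Steps: dispense GCK–GKRP complex (5 nM each, GST- and FLAG-tagged) with 2 uM S6P; pin in compounds; add XL665/Eu-cryptate-labelled antibodies; incubate 60 min at room temperature; read time-resolved FRET at 665 and 615 nm.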
# [2] = qHTS profiling of the MIPE4 collection as inhibitors of Plasmodium falciparum (3D7) proliferation (AID 743344; call rule not given here;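 further: scaled between DMSO vehicle wells and 0.29 µM artemisinin as full inhibition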); settings: P. falciparum 3D7 in erythrocytes, SYBR Green DNA fluorescence, 72 h; at 28.5 µM (top of the series) unless noted
# Outline: (§1)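 Parasite DNA was quantified by SYBR Green I fluorescence (ex 485, em 535 nm) after overnight lysis in saponin/Triton buffer at room temperature. Cultures at 0.3% parasitemia and 2.5% hematocrit were first exposed to compound for 72 h at 37 C; signals were normalised to artemisinin (0.29 uM) and vehicle wells.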
# [3] = qHTS profiling of the MIPE4 collection as inhibitors of Plasmodium falciparum (DD2) proliferation (AID 743345; call rule not given here); settings: P. falciparum Dd2 in erythrocytes, SYBR Green DNA, 72 h; at 28.5 µM (top of the series) unless noted
# Outline: as §1
# [4] = qHTS profiling of the MIPE4 collection as inhibitors of Plasmodium falciparum (DD2) proliferation (Rep 2) (AID 743346; call rule not given here); settings: P. falciparum Dd2 in erythrocytes, SYBR Green DNA, 72 h; at 28.5 µM (top of the series) unless noted
# Outline: as §1
# [5] = qHTS profiling of the MIPE4 collection as inhibitors of Plasmodium falciparum (HB3) proliferation (AID 743347; call rule not given here;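 further: plate controls were DMSO vehicle wells for no effect and artemisinin wells for full effect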); settings: P. falciparum HB3 in erythrocytes, SYBR Green DNA, 72 h; at 28.5 µM (top of the series) unless noted
# Outline: as §1
# [6] = High-throughput drug toxicity screening in the BPDCN cell line Gen2.2 (AID 1224824; call rule not given here;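 further: cells exposed to compounds for 48 h before reading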); settings: Gen2.2 BPDCN cells; at 45.8 µM (top of the series) unless noted
# Outline: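 Gen2.2, 500 cells/well, phenol red-free RPMI/10% FBS/Pen-Strep; 48 h cpd, 37 °C/5% CO2; CTG lum, 15 min RT. Norm: DMSO = 100%, bortezomib 9.2 uM final = 0%.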
# [7] = qHTS assay for measurement of the activity of small molecule inhibitors on Zika virus induced Caspase-3 activity in human iPSC derived neural progenitor cells (hNPCs) (AID 1224857); further: % of control where 0% means no effect; nearly all actives have a fitted effect of over 65% in size
# Outline: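 Quantitative HTS format: human iPSC neural progenitors, 1 h compound pretreatment, ZIKV 2 FFU/cell for 6 h at 37 C. Percent inhibition derived from luminescent caspase-3/7 signal between uninfected and infected controls.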
# [8] = qHTS Screen of the MIPE 4.0 Collection Against Ewings Sarcoma (RDES) (AID 1259252);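 further: 100% = DMSO-treated cells and 0% = medium-only wells without cells; nearly all actives have a fitted effect of over 35% in size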
# Outline: (§2)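 Here, cells in 5% FBS RPMI were exposed for two days (48 h) to compound dilutions added four hours after plating. ATP-based CellTiter-Glo luminescence measured viability, normalized to vehicle and no-cell blanks.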
# [9] = qHTS Screen of the MIPE 4.0 Collection Against Ewings Sarcoma (TC71) (AID 1259253);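 further: 100% = DMSO-treated cells and 0% = medium-only wells without cells; nearly all actives have a fitted effect of over 40% in size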
# Outline: as §2
# [10] = qHTS Screen of the MIPE 4.0 Collection Against Ewings Sarcoma (EW8) (AID 1259255);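 further: 100% = DMSO-treated cells and 0% = medium-only wells without cells; nearly all actives have a fitted effect of over 35% in size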
# Outline: as §2
# [11] = qHTS Assay for Identifying Gametocytocidal Compounds (AID 743244);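 further: on the % scale 0 is the no-effect control and ±100 the full control effect; actives lower the fluorescent signal which means gametocytes are killed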; settings: P. falciparum 3D7 stage III-V gametocytes, alamarBlue, 72 h; max response: stronger effect = lower value
# Outline: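 A resazurin-based viability read-out was applied to mature P. falciparum gametocytes: 72 h compound treatment, then 24 h dye incubation, with falling fluorescence signalling gametocytocidal effect.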
# [12] = qHTS profiling for inhibitors of Plasmodium falciparum (3D7) proliferation (AID 743322; call rule not given here;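 further: infected erythrocytes exposed to compound for 72 h before lysis; 100% = DMSO vehicle wells and 0% = 0.29 µM artemisinin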); settings: P. falciparum 3D7 proliferation; at 28.7 µM (top of the series) unless noted
# Outline: as §1
# [13] = qHTS profiling for inhibitors of Plasmodium falciparum (DD2) proliferation (AID 743323; call rule not given here); settings: lower = more inhibition; at 28.7 µM (top of the series) unless noted
# Outline: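 P. falciparum Dd2-infected erythrocytes (0.3% parasitemia, 2.5% hematocrit) exposed 72 h at 37 C, 5% CO2. Lysis with SYBR Green, overnight at room temperature, fluorescence 485/535 nm; normalized to 0.29 uM artemisinin and DMSO.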
# [14] = qHTS profiling for inhibitors of Plasmodium falciparum (HB3) proliferation (AID 743324); settings: Plasmodium falciparum HB3 blood-stage proliferation; at 28.7 µM (top of the series) unless noted;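 further: 100% = DMSO vehicle wells and 0% = artemisinin-treated control wells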
# Outline: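 SYBR Green fluorescence (485 ex/535 em) of lysed cultures, incubated overnight at room temperature in the dark, quantifies parasite DNA. Infected erythrocytes at 0.3% parasitemia and 2.5% hematocrit were exposed 72 h; values normalized to DMSO and 0.29 uM artemisinin controls.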
# [15] = qHTS assay for measurement of the activity of small molecule inhibitors on Zika virus induced Caspase-3 activity in human astrocytoma cells (AID 1224859);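 further: plate controls were ZIKV-infected untreated cells for no effect and uninfected cells for full effect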
# Outline: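 Readout is luminescence from Caspase-Glo 3/7 added after a 6 h ZIKV infection (2 FFU/cell) of compound-pretreated (1 h) SNB-19 cells; data expressed as % inhibition versus uninfected and infected wells.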
Compound,outcome [1],"parasite growth, % of DMSO control [2]","parasite growth remaining, % of DMSO control (lower = more inhibition) [3]","parasite growth, % of control (lower = inhibition) [4]","growth, % of control [5]","cell viability, % of control (lower = more cytotoxic) [6]",Potency [7],Potency [8],Potency [9],Potency [10],max response [11],remaining parasite growth % (stronger effect = lower value) [12],"activity, percent of control [13]","remaining proliferation (% of control), lower = more inhibition [14]",Potency [15]
Oc1ccc(C2CNCCc3c2cc(O)c(O)c3Cl)cc1 (centres undefined),inactive,6.63%,65.8%,14.2%,7.76%,156%,inactive,inactive,inactive,inactive,,,,,
CNC(=O)c1ccccc1Sc1ccc2c(/C=C/c3ccccn3)n[nH]c2c1,,,,,,,,,,,40.9% (inactive),,,,
NC(=O)c1ccc(I)c([N+](=O)[O-])c1,,71.2%,97.1%,90.7%,96%,44.8%,inactive,inactive,inactive,inactive,,93.8%,92.6%,77.5%,inactive
